Where a name gives a salt, the structure may show the parent alone. ± gives the standard deviation or the standard deviation of the averaged measurements.
These molecules were tested on Danio rerio Tg(wt1b:EGFP) embryo, pronephros (assay: glomerular separation, fold change vs DMSO control; higher = glomeruli further apart (abnormal)). Conditions: 25 µM; exposure: 24-48 hpf.
Method in brief: (§1)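 Using a Fiji macro, distances and angles were calculated from 16 reference points set by hand on maximum projections of pronephroi imaged dorsally (470 nm, 10 z-slices) in agarose-filled 96-well plates. The dechorionated Tg(wt1b:EGFP) zebrafish embryos had received 25 μM compound in 0.5% DMSO in HEPES-buffered E3 with 0.003% PTU from 24 to 48 hpf at 28.5°C. Values more than 2 SD from a feature's mean were excluded. Each feature appears as a fold change over the mean of DMSO-treated embryos from the same day.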

SMILES	glomerular separation
CC(C)(C)NCC(O)c1ccc(O)c(CO)c1 (stereo not drawn) [Salbutamol]	1.15 ± 0.52
Nc1ccc(S(=O)(=O)Nc2ccnn2-c2ccccc2)cc1 [Sulfaphenazole]	1.06 ± 0.3
Cc1cc2cc3c(C)cc(=O)oc3c(C)c2o1 [Trioxsalen]	0.97 ± 0.24
CC(=O)CCCCn1c(=O)c2c(ncn2C)n(C)c1=O [Pentoxifylline]	0.678 ± 0.2
Cc1[nH]c(=O)c(C#N)cc1-c1ccncc1 [Milrinone]	1.13 ± 0.36
CN(C/C=C/C#CC(C)(C)C)Cc1cccc2ccccc12 [Terbinafine]	1.03 ± 0.34
CCCN[C@H]1CCc2nc(N)sc2C1 [Pramipexole dihydrochloride]	0.857 ± 0.44
Nc1cc(C(Cl)=C(Cl)Cl)c(S(N)(=O)=O)cc1S(N)(=O)=O [Clorsulon]	0.798 ± 0.23
O=C(O)CN(CCN(CC(=O)O)CC(=O)O)CCN(CC(=O)O)CC(=O)O [Pentetic acid]	1.23 ± 0.47
O=C(O[C@@H]1C[C@@H]2C[C@H]3C[C@H](C1)N2CC3=O)c1c[nH]c2ccccc12 [Dolasetron mesilate]	0.787 ± 0.28
CCCCCCCCNC(C)C(O)c1ccc(SC(C)C)cc1 (stereo not drawn) [Suloctidil]	4.23 ± 2.2

Each molecule was assayed on Danio rerio Tg(wt1b:EGFP) embryo, pronephros (assay: glomerular width (mean of left and right), fold change vs DMSO control; higher = wider glomerulus). Conditions: 25 µM; exposure: 24-48 hpf.
Method in brief: as §1

SMILES	glomerular width
CN(C)CCN(Cc1cccs1)c1ccccn1 [Methapyrilene hydrochloride]	0.99 ± 0.077
Cc1ccnc2c1NC(=O)c1cccnc1N2C1CC1 [Nevirapine]	1.02 ± 0.016
CC(Oc1ccccc1)C(=O)N[C@@H]1C(=O)N2[C@@H]1SC(C)(C)[C@@H]2C(=O)O (stereo partly drawn) [Phenethicillin potassium salt]	0.963 ± 0.057
CN1CCN(CCCN2c3ccccc3Sc3ccc(C(F)(F)F)cc32)CC1 [Trifluoperazine dihydrochloride]	0.953 ± 0.015
CCN(CC)CCCC(C)Nc1c2ccc(Cl)cc2nc2ccc(OC)cc12 (stereo not drawn) [Quinacrine dihydrochloride hydrate]	1.01 ± 0.016
N=C(N)NCCN1CCCCCCC1 [Guanethidine sulfate]	1.04 ± 0.04
Nc1nc(=O)c2c([nH]1)NC[C@@H](CNc1ccc(C(=O)N[C@@H](CCC(=O)O)C(=O)O)cc1)N2C=O [Folinic acid calcium salt]	1.01 ± 0.016
COc1cc2nc(N(C)CCCNC(=O)C3CCCO3)nc(N)c2cc1OC (stereo not drawn) [Alfuzosin hydrochloride]	1.01 ± 0.02
CC(=O)O[C@]1(C(C)=O)CC[C@H]2[C@@H]3C=C(C)C4=CC(=O)CC[C@]4(C)[C@H]3CC[C@@]21C [Megestrol acetate]	0.864 ± 0.029
CCN(CC)CCNC(=O)c1cc(Cl)c(N)cc1OC [Metoclopramide monohydrochloride]	0.962 ± 0.015
COCC1=C(C(=O)OC(C)OC(=O)OC(C)C)N2C(=O)[C@@H](NC(=O)/C(=N\OC)c3csc(N)n3)[C@H]2SC1 (stereo partly drawn) [Cefpodoxime proxetil]	0.893 ± 0.055
CCC(=O)[C@@]1(C)[C@H](C)C[C@H]2[C@@H]3CCC4=CC(=O)C=C[C@]4(C)[C@H]3[C@@H](O)C[C@@]21C [Rimexolone]	1.02 ± 0.017
Brc1c(NC2=NCCN2)ccc2nccnc12 [Brimonidine L-Tartrate]	1.11 ± 0.043
COc1ccc2[nH]c([S+]([O-])Cc3ncc(C)c(OC)c3C)nc2c1 (stereo not drawn) [Omeprazole]	0.935 ± 0.073
CCOC(=O)[C@H](CCc1ccccc1)N[C@@H](C)C(=O)N1Cc2ccccc2C[C@H]1C(=O)O [Quinapril hydrochloride]	0.987 ± 0.012
O=C(NC(Cc1cc(=O)[nH]c2ccccc12)C(=O)O)c1ccc(Cl)cc1 (stereo not drawn) [Rebamipide]	0.942 ± 0.061
C[C@@H]1C[C@H]2[C@@H]3C[C@H](F)C4=CC(=O)C=C[C@]4(C)[C@@]3(Cl)[C@@H](O)C[C@]2(C)[C@H]1C(=O)COC(=O)C(C)(C)C [Clocortolone pivalate]	1.26 ± 0.019
CC(C)N1CCN(c2ccc(OCC3COC(Cn4cncn4)(c4ccc(Cl)cc4Cl)O3)cc2)CC1 (stereo not drawn) [Terconazole]	1.0642 ± 0.00066
CNCCC=C1c2ccccc2CCc2ccccc21 [Nortriptyline hydrochloride]	0.9614 ± 0.0024
CCN(CC)C(C)CN1c2ccccc2Sc2ccccc21 (stereo not drawn) [Ethopropazine hydrochloride]	1.03 ± 0.035
CN1CCC(=C2c3ccccc3Sc3ccccc32)CC1 [Pimethixene maleate]	1.01 ± 0.021
CCOc1ccc2ccccc2c1C(=O)N[C@@H]1C(=O)N2[C@@H]1SC(C)(C)[C@@H]2C(=O)O [Nafcillin sodium salt monohydrate]	0.941 ± 0.019
